The record followed here is PMC4336329 (PLoS ONE, 2015).

Screen size: about 310,000 compounds; about 14,000 (4.5%) showed an effect of 50% or more. Effects have a minus sign here. Many of the other results were omitted from the sample, so strong results are more common in it than they were.
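Note: peak tail current of the secondary pulse compared with the same well before compound.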

human ether-à-go-go-related gene (hERG) potassium channel, sequence (Q12809 whole entry, looked up): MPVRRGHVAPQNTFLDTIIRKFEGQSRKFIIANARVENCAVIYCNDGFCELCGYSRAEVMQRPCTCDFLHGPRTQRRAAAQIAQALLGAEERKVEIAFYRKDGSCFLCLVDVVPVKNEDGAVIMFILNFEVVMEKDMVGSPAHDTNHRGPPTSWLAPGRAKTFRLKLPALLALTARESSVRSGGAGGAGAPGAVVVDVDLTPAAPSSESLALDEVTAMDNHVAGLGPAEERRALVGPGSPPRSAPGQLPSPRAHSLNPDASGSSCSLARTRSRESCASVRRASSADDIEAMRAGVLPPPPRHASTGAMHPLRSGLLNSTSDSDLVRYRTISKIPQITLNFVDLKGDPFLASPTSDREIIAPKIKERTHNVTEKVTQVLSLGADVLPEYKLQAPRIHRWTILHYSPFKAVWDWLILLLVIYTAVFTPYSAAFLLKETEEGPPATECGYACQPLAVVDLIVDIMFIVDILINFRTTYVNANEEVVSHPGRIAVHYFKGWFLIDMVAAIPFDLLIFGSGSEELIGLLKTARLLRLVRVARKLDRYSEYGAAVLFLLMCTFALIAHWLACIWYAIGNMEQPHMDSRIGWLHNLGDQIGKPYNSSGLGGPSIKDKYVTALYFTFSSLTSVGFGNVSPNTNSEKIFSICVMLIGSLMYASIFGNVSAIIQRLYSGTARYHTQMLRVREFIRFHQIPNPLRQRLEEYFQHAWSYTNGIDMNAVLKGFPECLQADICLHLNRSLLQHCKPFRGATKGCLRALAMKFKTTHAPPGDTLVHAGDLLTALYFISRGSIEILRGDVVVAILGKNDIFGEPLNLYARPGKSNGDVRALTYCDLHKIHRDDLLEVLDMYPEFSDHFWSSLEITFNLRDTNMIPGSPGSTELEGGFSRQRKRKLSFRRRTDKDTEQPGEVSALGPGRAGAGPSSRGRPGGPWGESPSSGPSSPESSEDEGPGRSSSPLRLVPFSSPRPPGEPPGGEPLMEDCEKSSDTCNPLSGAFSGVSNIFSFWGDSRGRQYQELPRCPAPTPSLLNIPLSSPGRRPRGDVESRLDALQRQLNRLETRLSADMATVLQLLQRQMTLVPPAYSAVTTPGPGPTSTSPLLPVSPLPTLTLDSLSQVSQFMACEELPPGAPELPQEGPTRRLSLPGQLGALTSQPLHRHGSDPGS

This experiment concerns the target human ether-à-go-go-related gene (hERG) potassium channel (human, UniProt Q12809). Nature of the experiment: primary screen, population patch clamp on CHO cells stably expressing hERG; higher = less effect of the substance.
For the compound `COc1ccccc1CCN1CCCC(CN(C)C(=O)c2ccoc2)C1` (stereo not drawn), the “hERG current change (%, negative = inhibition) at 10uM” value was -51.2%.
In the case of `CCCOc1ccc2oc(=O)c3c(c2c1)CCCN3C(=O)CN1CCN(c2ncccn2)CC1` it was -70.1%; in that of `CCCOP(=O)(OCCC)C(Nc1ccc(C(C)C)cc1)c1ccc([N+](=O)[O-])cc1` (stereo not drawn), 3.7%.
Consider `CCc1c(C)nc2ncnn2c1N1CCN(S(=O)(=O)c2ccc(OC)cc2)CC1`, for which the “hERG current change (%, negative = inhibition) at 10uM” value is listed as -36%.
In the case of `CC(C)CCCN1CCN=C1N(C)C` it was 8.91%.
Next, `CCOC(=O)N1CCN(C(=O)C2CCN(c3ncnc4c3sc3cccc(F)c34)CC2)CC1`: -59.9%.
With `C=CCN1C(=O)c2ccc(C(=O)N3CCN(S(=O)(=O)c4cccc(F)c4)CC3)cc2C1=O`, the “hERG current change (%, negative = inhibition) at 10uM” value was -62.7%.
In the case of `CC(C)(C)c1ccc(Cn2c(=N)n(CC(O)c3ccco3)c3ccccc32)cc1.Cl` (stereo not drawn), the “hERG current change (%, negative = inhibition) at 10uM” value is given as -71.9%.
In the case of `CC(C)c1cc(-c2n[nH]c(=S)n2Cc2ccccc2)cs1` it was 17.8%; in that of `COc1ccc(/C=N/n2cncn2)cc1Cn1cc([N+](=O)[O-])cn1`, -32.1%.
In the case of `Cc1ccc(NC(=O)C2CCCN2C(=O)OCc2ccccc2)c(C)c1` (stereo not drawn) it was 12.7%; in that of `O=C1COc2ccc(S(=O)(=O)CCC(=O)N3CCN(c4cccc(C(F)(F)F)c4)CC3)cc2N1`, -46.3%.
In the case of `CCC1CCCCN1c1nc(-c2ccncc2)nc2ccccc12` (stereo not drawn) it was -42.5%; in that of `O=C(CCN1C(=O)c2ccccc2C1=O)N1CCCCCC1`, 0.431%.
With `CS(=O)(=O)O.O=C(O)c1ccc2c(c1)c1c3n2CCNC3CCC1` (stereo not drawn), the “hERG current change (%, negative = inhibition) at 10uM” value is 20.7%.
In the case of `CCCN1CCc2c(sc(NC(=O)CCS(=O)(=O)c3ccccc3)c2C(=O)OC)C1.Cl`, the “hERG current change (%, negative = inhibition) at 10uM” value is listed as -67%.
Next, `COCCCNC(=O)CCSc1ccc(Cl)cc1`: -8.9%; `COc1ccc(C(=O)NCCN2CCN(C(=O)c3ccc(OC)c(OC)c3)CC2)cc1OC`: 14.5%.
`O=C(/C=C/c1ccccc1)Nc1cc(S(=O)(=O)N2CCOCC2)ccc1N1CCCC1`: the “hERG current change (%, negative = inhibition) at 10uM” value is -1.04%.
Turning to `Br.C=CCN1C2=NCCCN2c2ccccc21`, the “hERG current change (%, negative = inhibition) at 10uM” value is -13.9%.
Next, `O=C(Nc1cccc(O)c1)c1cc(-c2ccc3c(c2)OCO3)on1`: 11.3%; `Cc1ccc(CNC(=O)c2ccc(Cl)c(S(=O)(=O)N3CCCCC3)c2)cc1`: -27.3%; `Cc1cc(=O)[nH]c(N/N=C/c2ccc(Br)s2)n1`: -13.9%.
With `Cc1cccnc1CN1CCN(Cc2nc(C(c3ccccc3)c3ccccc3)no2)CC1`, the “hERG current change (%, negative = inhibition) at 10uM” value is reported as -56.2%.
As to `CC(CNC(=O)c1cc(COc2ccc3ncccc3c2)on1)c1ccccc1` (stereo not drawn), the “hERG current change (%, negative = inhibition) at 10uM” value was determined as 9.51%.
In the case of `Cc1ccc(NC(=O)CCNC(=O)c2ccc([N+](=O)[O-])cc2)cc1S(=O)(=O)N(C)C`, the “hERG current change (%, negative = inhibition) at 10uM” value was -66.9%.
Next, `Cn1c(=O)n(C)c2cc(NC(=O)COc3ccc(F)cc3F)ccc21`: -13.6%; `CCN(CCCNC(=O)Cn1ncc2c([nH]c3ccc(C)cc32)c1=O)c1ccccc1`: 19%; `CCOc1ccc2[nH]c(=O)c(C(c3nnnn3C3CCCCC3)N3CCN(CC)CC3)cc2c1` (stereo not drawn): -40.3%.
In the case of `COc1ccc(-n2nc3c(c2NC(=O)COc2ccccc2)CS(=O)C3)cc1` (stereo not drawn) it was -28.2%; in that of `C/C(=C\c1ccccc1)CN1CCC(C(=O)N2CCCCC2)CC1.O=C(O)C(=O)O`, -47.5%; in that of `CCOc1ccc(OCCCC(=O)N(CC)CC(=O)Nc2c(F)cccc2F)cc1`, -5.99%.
On to `COc1ccc(Cc2nc3ccc(C(=O)N(C)C(C)c4ccon4)cc3o2)cc1` (stereo not drawn), for which the “hERG current change (%, negative = inhibition) at 10uM” value turned out to be -3.64%.
In the case of `O=C(Cc1ccsc1)NNC(=O)c1ccc(F)cc1`, the “hERG current change (%, negative = inhibition) at 10uM” value is recorded as -18.8%.
As for `COc1ccc(C(=O)Nc2ncc(C)s2)cc1S(=O)(=O)N1CCCC1`, the “hERG current change (%, negative = inhibition) at 10uM” value is listed as 17.5%.
Regarding `O=C(Nc1nc(N2C(=O)c3ccccc3C2=O)n(-c2ccccc2)n1)c1ccc(Cl)cc1`, the “hERG current change (%, negative = inhibition) at 10uM” value is on record as -7.9%.
In the case of `COc1ccc(C(=O)NNC(=O)CN(C)S(=O)(=O)c2ccc(Cl)cc2)c(OC)c1OC` it was -49.7%; in that of `CCN(CC(=O)NCc1ccc(Cl)cc1)C(=O)Cc1ccc(OC)cc1`, -75.7%; in that of `CC(=O)c1ccc(NC(=S)N2CCN(C(=S)Nc3ccc(C(C)=O)cc3)C(C)C2)cc1` (stereo not drawn), 20.6%.
`Cc1ccn2cc(CCNC(=O)c3ccc(Br)o3)nc2c1`: the “hERG current change (%, negative = inhibition) at 10uM” value is given as -57.5%.
`CCOC(=O)C1CCCN(S(=O)(=O)c2ccc3c(c2)NC(=O)CO3)C1` (stereo not drawn): the “hERG current change (%, negative = inhibition) at 10uM” value came out at -1.47%.
In the case of `O=C(Nc1ccc(S(=O)(=O)N2CCOCC2)cc1)c1ccc(F)cc1` it was -6.51%; in that of `Cc1occc1-c1nnc(SCC(=O)Nc2ccccc2)n1CCc1ccccc1`, -67%.
Next, `COc1ccccc1NC(=O)c1ccc2c(c1)C(=O)N(c1ccccc1OC)C2=O`: 5.55%; `O=C(CCn1c(=S)oc2ccccc21)N1CCN(c2ccc(F)cc2)CC1`: -25.3%.
